# Source: the supplement of paper PMC3334620
# In all, about 33,000 sequences were measured (“E-score (-0.5 to 0.5)”: median about -0.016, highest 2% from about 0.31 on). The sample as a whole holds a higher share of the highest values than the screen did.
# Target: Cst6 (UniProt P40535)
# Assay: PBM E-score (8-mer binding enrichment) (E-score (-0.5 to 0.5)); higher = stronger / more preferred TF binding
# Conditions: protein concentration: 200 nM; construct: GST-DNA-binding domain
# Method: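 Universal 'all 10-mer' protein binding microarrays (Agilent AMADID 015681) probed with GST-tagged S. cerevisiae TFs (full-length or DBD) made by in vitro transcription/translation (PURExpress), about 100-200 nM. Bound TF was detected with fluorescent anti-GST. Each ungapped 8-mer (which stands for itself and its reverse complement) is scored by the PBM enrichment score (E-score), a modified Wilcoxon-Mann-Whitney statistic from -0.5 to +0.5, computed with the Universal PBM Analysis Suite. Scale: above 0.35 generally sequence-specific binding.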
# Chain of UniProt P40535 (P40535 whole entry): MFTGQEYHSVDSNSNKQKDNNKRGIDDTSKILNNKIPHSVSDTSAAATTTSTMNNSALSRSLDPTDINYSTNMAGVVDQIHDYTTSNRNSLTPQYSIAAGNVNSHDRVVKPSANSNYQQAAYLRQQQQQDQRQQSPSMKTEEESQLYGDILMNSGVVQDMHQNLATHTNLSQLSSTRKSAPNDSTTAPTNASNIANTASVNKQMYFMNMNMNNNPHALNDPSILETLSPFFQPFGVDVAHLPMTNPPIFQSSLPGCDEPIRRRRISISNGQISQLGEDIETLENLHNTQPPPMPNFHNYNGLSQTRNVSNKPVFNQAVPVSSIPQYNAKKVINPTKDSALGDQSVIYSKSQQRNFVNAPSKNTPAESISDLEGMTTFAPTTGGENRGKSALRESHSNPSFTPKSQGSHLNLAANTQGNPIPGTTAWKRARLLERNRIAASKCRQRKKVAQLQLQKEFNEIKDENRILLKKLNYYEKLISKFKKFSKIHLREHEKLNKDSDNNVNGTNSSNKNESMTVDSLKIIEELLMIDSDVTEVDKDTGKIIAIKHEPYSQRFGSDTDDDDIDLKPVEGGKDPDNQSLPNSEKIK
row,Sequence,PBM E-score
1,AGGTAACT,0.106
2,AGATTACG,0.386
3,TAACGTTA,0.149
4,GCTAACAC,-0.00396
5,ATGACGGA,0.417
6,AGATGACC,0.0152
7,AATGATGC,0.347
8,ATTAAATG,0.315
9,GCGACTAA,0.0201
10,GCCGTGAA,0.184
11,CGTATTTA,0.358
12,CTTTAAGC,0.0326
13,TCTTGACA,0.053
14,CCAGCTCA,-0.146
15,ATGTAATC,0.299
16,ACGGGCAC,-0.105
17,GCGGCGCA,0.197
18,GGGTACCC,-0.239
19,AAATTCGG,0.0235
20,GCGTAACC,0.14
21,CCAAGCGA,-0.309
22,CGGGGCTC,-0.307
23,GGGCTGTA,-0.256

row,Sequence,PBM E-score
1,CAATATCA,0.126
2,ATTCTGGA,0.122
3,AAACGGCG,0.369
4,CGTCACCA,0.484
5,AGGATACC,-0.251
6,ATCCCGGA,-0.249
7,CTACTCCC,-0.156
8,TTAATAAA,0.307
9,ACTACCTA,0.0222
10,GTCATTTA,0.368
11,GCGATGCA,-0.255
12,TATGATAA,0.251
13,CAGACATA,0.131
14,CTACCGTA,0.0736
15,CTTACGAA,0.119
16,GAGCCGCA,0.28
17,ACGTTTCT,-0.0531
18,AGAGGTAA,-0.119
19,CTGCCGTC,0.0959
20,ATGATTAA,0.329
21,AGTCCTTA,-0.0772
22,AAACGTCA,0.463
23,GGTTCTAC,-0.204

row,Sequence,PBM E-score
1,CTATCGGA,-0.0998
2,ATGTATGG,0.0177
3,AATCATGG,0.0769
4,AGCCGACA,-0.162
5,GACGAAAA,0.329
6,TCTCGTCA,0.329
7,AATCATGT,0.139
8,AAACAAAT,0.192
9,CTAACGTA,0.281
10,CAATAGGA,-0.0291
11,CCTAGCGA,-0.296
12,TATCACCA,0.123
13,AGTTTGAC,0.0432
14,CGACGGCG,0.257
15,GACGTAGC,0.166
16,ACGCCGAC,0.0423
17,CATAAGCA,-0.0945
18,ACGTGACT,0.00931
19,ATATGTCA,0.404
20,CTACGGCA,0.283
21,ACATGGGT,0.00268
22,AATTGCGT,0.315
23,ATAAAAAG,0.307

row,Sequence,PBM E-score
1,CAGACCCC,-0.316
2,ATGCATCA,0.372
3,CTGCGTCC,-0.11
4,CAAGCGAG,-0.00525
5,ACGACGTC,0.218
6,CACACAAA,0.165
7,TGAAGTCA,0.372
8,ACACGTAT,0.238
9,GTATATTA,0.261
10,CATCATGA,0.363
11,ACGCTGGC,-0.207
12,ATTTCACG,-0.00077
13,AAAAATAT,0.309
14,ACGTACGG,0.149
15,AGGATGCC,0.0165
16,CCGTATAC,-0.015
17,ATGTCTTC,-0.153
18,GAGACGAA,-0.099
19,TATATATA,0.315
20,GCTATACC,-0.19
21,ACCGTCAG,-0.0719
22,ATGTCAAA,0.237
23,ACGGCAAG,0.0822

row,Sequence,PBM E-score
1,ATGCGGCA,0.312
2,AGTCAAAT,0.0827
3,CTCGTCAC,0.349
4,ATGATCAT,0.198
5,CAATTACA,0.223
6,CTAGACTC,-0.329
7,ACGGCTTC,0.0724
8,AACCTACG,-0.043
9,GAGTTACC,-0.0903
10,CTGATGTC,0.287
11,CCACGGCC,-0.0591
12,AATGATAT,0.322
13,CTTCGAAG,-0.21
14,GCGTAACA,0.195
15,GTACGTAA,0.449
16,AGGACGCC,-0.147
17,ACCGTGCC,0.0391
18,AGTGAGAA,0.149
19,AAGCTAAG,-0.252
